Compound activity deposited in PubChem BioAssay by National Center for Advancing Translational Sciences (NCATS).
TDP-43 yeast inh: TDP-43 toxicity inhibition in yeast; hit rate 1.8% among 410,000; AID 652104; TDP-43 expressing yeast growth rescue, BacTiter-Glo, 24 h; Potency, µM (highest dose often 46.1 µM), hits mostly activators; also: nearly all actives have a fitted effect of over 50% in size
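Luminescence from BacTiter-Glo reports growth of TDP-43-expressing yeast after 24 hr at 30 deg C with compound. Cells were raffinose-pregrown to mid-log, then seeded in galactose medium at OD600=0.02.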
Abeta yeast res: restores growth of yeast expressing A-beta42 peptide. yeast expressing A-beta42, growth rescue, OD600, 48 h; response scale: 0% DMSO, 100% iron-clioquinol control. Potency, µM (doses to about 46.1 µM), hits mostly activators. hit rate 0.063% among 410,000; also: nearly all actives have a fitted effect of over 55% in size
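Yeast A-beta toxicity model in growth medium with pinned compounds, 48 h at 30 C; growth read as absorbance at 600 nm. Normalized to FeCl3/clioquinol equimolar mix (positive) and DMSO (negative).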
FUS yeast rescue: rescues growth of FUS-expressing yeast; AID 1347120; hit rate 0.24% among 390,000; S. cerevisiae FUS-expressing, growth rescue, OD600, 24 h; Potency, µM (doses to about 76.6 µM), usual class: activators; also: nearly all actives have a fitted effect of over 55% in size
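Compound concentration series was pinned onto galactose-induced FUS-expressing yeast seeded at OD 0.005. Plates sat 24hr at 30C; absorbance at 600 nm gave growth. DMSO served as background control.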
aSyn yeast inh: rescues yeast growth from alpha-synuclein toxicity. Potency, µM (highest dose often 46.1 µM), most hits filed as activators. Yeast expressing alpha-synuclein, growth rescue, BacTiter-Glo, 24 h. hit rate 0.14% among 370,000; also: nearly all actives have a fitted effect of over 65% in size
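Galactose-induced alpha-syn yeast (OD600=0.02, raffinose-pregrown) + pinned cpd, 24 hr, 30 deg C; growth by BacTiter-Glo luminescence. Growth restoration scores as activation.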
Each line names hits and unclear results; the compound was inactive in the other large screens. A selection: hits, their analogues and other compounds. The true share with any hit is near 2.1%. Calls follow the shape of the dose curve; as a rule, active = well fitted curve in the direction sought with a large enough effect; inconclusive = small, poorly fitted or top-dose-only effect, or another doubt; inactive = no such curve, though single readings can be large; an effect the other way counts as inactive or inconclusive.

O=C(CSc1ccc(-c2ccc(F)cc2)nn1)N1CCCc2ccccc21	TDP-43 yeast inh 22µM
CCCn1c(SCC(=O)c2ccc3c(c2)NC(=O)CO3)nc2ccccc21	TDP-43 yeast inh 14µM
Cc1cc(C)c(C(N)=O)c(SCC(=O)c2cc(C)c(C)cc2C)n1	none (no result: FUS yeast rescue)
COc1ccc(C(=O)N[C@@H]2CC[C@@]34CCCN3C(=O)CCC[C@H]4[C@H]2C)cc1	none (no result: TDP-43 yeast inh, Abeta yeast res, aSyn yeast inh)
COc1ccc2oc(=O)c(C(=O)NCCc3c(C)[nH]c4c(C)cccc34)cc2c1	none
Cc1ccc(NC(=O)C2CCCN2S(=O)(=O)c2cccnc2)cc1C (stereo unspecified)	none (no result: TDP-43 yeast inh, Abeta yeast res, aSyn yeast inh)
O=S(=O)(Nc1cccc2ccccc12)c1cccs1	none
Cc1ccc(Cl)cc1-c1cc(C(=O)NCc2ccco2)[nH]n1	TDP-43 yeast inh 14.1µM
CC(=O)N1CCN(C(=O)c2cc3ccccc3o2)CC1	none
Cc1cccc(OCC(=O)Nc2ccc(Cl)c(-c3nc4ccccc4[nH]3)c2)c1	TDP-43 yeast inh 35µM, FUS yeast rescue inconclusive (no result: aSyn yeast inh)
CCc1nn2c(=O)cc(COC(=O)c3ccc(NC(=O)c4cccs4)cc3)nc2s1	none (no result: aSyn yeast inh)
COCCCN1C(=O)[C@H](CC(=O)NCc2ccc(OC)c(OC)c2)[C@]2(C(=O)OC)CCCCC=C12	none (no result: TDP-43 yeast inh, Abeta yeast res, aSyn yeast inh)
Cc1ccc(C(=O)Nc2nc(C(C)(C)C)cs2)s1	TDP-43 yeast inh 14µM
CC(=O)Nc1ccc(NC(=O)C2Cc3c(-c4cccc(C(C)=O)c4)ccnc3O2)cc1 (stereo unspecified)	none
C[C@@H](NC(=O)c1nc[nH]c1C(=O)N[C@@H](Cc1ccccc1)C(=O)OC(C)(C)C)c1ccccc1	FUS yeast rescue 20µM
CCOc1ccc(C2=Nn3c(CC)nnc3SC2)cc1	TDP-43 yeast inh 18µM
CC(C)Cc1nnc(NC(=O)c2ccc3c(c2)OCCO3)s1	TDP-43 yeast inh 20µM
N/C(=N\OC(=O)C12CC3CC(CC(C3)C1)C2)c1ccncc1	TDP-43 yeast inh 13µM
CCOC(=O)c1cccc(NS(=O)(=O)c2cc(-c3cnc(C4CC4)o3)ccc2C)c1	TDP-43 yeast inh 20µM (no result: aSyn yeast inh)
CCC(C)Sc1nnc(NC(=O)c2ccco2)s1 (stereo unspecified)	TDP-43 yeast inh 13µM
Cc1cccc(C)c1OCC(=O)N/N=C/c1ccc2c(c1)OCO2	none
COc1ccccc1Nc1c2c(nc3ccc(NC(=O)c4ccc(N(C)C)cc4)cc13)CCCC2	none (no result: aSyn yeast inh)
Cc1cc(Cl)ccc1OCC(=O)Nc1ccccc1CO	none
O=C(Nc1nc2c(s1)CCCC2)Oc1ccccc1	none
Cc1ccc(C(=O)N(Cc2ccc(N(C)C)cc2)CC2CCCO2)cc1 (stereo unspecified)	none (no result: aSyn yeast inh)
O=C(Nc1cccnc1)C1Cc2c(-c3ccc4c(c3)OCO4)ccnc2O1 (stereo unspecified)	none
O=C(CSCc1cccc(Br)c1)N/N=C/c1ccc2c(c1)OCO2	TDP-43 yeast inh inconclusive, Abeta yeast res inconclusive
CC(C)c1ccc(NC(=O)C2Cc3c(-c4ccco4)ccnc3O2)cc1 (stereo unspecified)	TDP-43 yeast inh 35µM, aSyn yeast inh inconclusive
COc1ccc(CC(=O)Nc2sc3c(c2C(N)=O)CCCC3)cc1	none
COc1ccc(C(C)c2cn(C)c3ccccc23)cc1 (stereo unspecified)	none (no result: TDP-43 yeast inh, Abeta yeast res, aSyn yeast inh)
C[N+](C)(CCCCCI)c1ccc(/C=C/c2nc3ccccc3s2)cc1	none (no result: TDP-43 yeast inh, Abeta yeast res, FUS yeast rescue)
COC(=O)C[C@@H]1CC[C@H]2[C@@H](COc3ccc(NC(=O)c4cc(C)on4)cc3C(=O)N2C)O1	none (no result: TDP-43 yeast inh, Abeta yeast res, aSyn yeast inh)
CN(C(=O)c1cccc(Nc2ccc(-c3ccc4c(c3)OCCO4)nn2)c1)C1CCCCC1	FUS yeast rescue 25µM
Cc1cc(C(=O)C(C)Sc2cccc[n+]2[O-])c(C)n1-c1ccc(Cl)cc1 (stereo unspecified)	TDP-43 yeast inh inconclusive, aSyn yeast inh 2.82µM
O=C(O)CN1C(=O)/C(=C\c2cccc(OCc3ccc(Cl)cc3)c2)SC1=S	TDP-43 yeast inh inconclusive, Abeta yeast res inconclusive
CN(Cc1ccc(Cl)cc1Cl)C(=O)CNC(=O)c1ccco1	none
CC(/C=N/n1c(-c2ccccn2)n[nH]c1=S)=C\c1ccccc1	none
COc1ccc(NC(=O)c2oc3ccccc3c2NC(=O)Cc2cccs2)c(OC)c1	none (no result: aSyn yeast inh)
CCOC(=O)Cn1cc(CN2C(C(=O)OC)CN(Cc3ccc(Cl)cc3)CCS2(=O)=O)nn1 (stereo unspecified)	none (no result: TDP-43 yeast inh, Abeta yeast res, aSyn yeast inh)
CNc1oc(-c2ccc(Cl)cc2)nc1P(=O)(c1ccccc1)c1ccccc1	TDP-43 yeast inh 18µM, FUS yeast rescue inconclusive
CCCCc1cc(=O)oc2c(C)c(OCC(=O)N3CCC(C(=O)O)(c4ccccc4)CC3)ccc12	FUS yeast rescue 28µM
CC(C)C(=O)Nc1ncc(Cc2cccc(Cl)c2)s1	TDP-43 yeast inh 18µM, Abeta yeast res inconclusive
C=CCn1c(COc2ccccc2)nc2ccccc21	Abeta yeast res 20µM
COC(=O)c1nnn(-c2cccc(C)c2)c1C(=O)OC	none (no result: aSyn yeast inh)
CC(=O)Nc1cc([N+](=O)[O-])cc(NC(C)=O)c1NC(C)=O	none (no result: TDP-43 yeast inh, Abeta yeast res, FUS yeast rescue)
COc1ccc(Nc2cc(C)nc(-n3nc(C)cc3C)n2)cc1Cl	TDP-43 yeast inh inconclusive (no result: aSyn yeast inh)
N/C(=N\OC(=O)c1ccc(Cl)cc1)c1ccccn1	TDP-43 yeast inh 10µM
Cc1ccc(OCc2nc3ccccc3n2C(C(=O)Nc2c(C)cccc2C)C2CC2)cc1 (stereo unspecified)	FUS yeast rescue 8.9µM
COc1cccc(OC)c1C(=O)NCCc1csc(-c2ccc(Cl)cc2)n1	TDP-43 yeast inh 22µM (no result: aSyn yeast inh)
CCOc1ccccc1C(=O)Nc1c(C(=O)Nc2ccc(F)cc2)oc2ccccc12	none (no result: aSyn yeast inh)
COc1ccc(-c2ccc(CN3C(C(C)C)C(=O)N(Cc4cn(CCC5OCCO5)nn4)CCS3(=O)=O)cc2)cc1 (stereo unspecified)	TDP-43 yeast inh 35µM, FUS yeast rescue inconclusive
Cc1ccc(NC(=O)C2(C)CCN2C(=O)c2ccccc2CCc2ccccc2)cc1C (stereo unspecified)	none
O=[N+]([O-])c1nn(-c2ccc(Cl)cc2)n(O)c1=NCc1ccncc1	TDP-43 yeast inh 11µM
CCc1ccc(N2C=C(C(=O)OC)C(c3ccc(OC)cc3)C(C#N)=C2N)cc1 (stereo unspecified)	TDP-43 yeast inh inconclusive, FUS yeast rescue inconclusive, aSyn yeast inh 25.1µM
CCCC1CCC2(CC1)CCC2OC(=S)Nc1ccc(I)cc1 (stereo unspecified)	none (no result: TDP-43 yeast inh, Abeta yeast res, aSyn yeast inh)
COc1ccc(-c2nc3ccccc3n2Cc2ccc(Cl)cc2)cc1	TDP-43 yeast inh 22µM (no result: aSyn yeast inh)
